According to PubChem BioAssay (NCATS):
Inconclusive results are not listed. The source made the active and inactive calls. Calls follow the shape of the dose curve; as a rule, active = well fitted curve in the direction sought with a large enough effect; inconclusive = small, poorly fitted or top-dose-only effect, or another doubt; inactive = no such curve, though single readings can be large; an effect the other way counts as inactive or inconclusive. *1 amine or outer side, *2 acyl side, *3 side chain or, on linkers, in order; H or OH if unused. Where a SMILES comes first, the peptide text is derived from it. Bridges are numbered along the chain shown (N, C = ends). [ ]: non-standard residue; d: D form. The star is where a group is joined. ξ: configuration not given here. X10 = NC1=NCCC(C(N[*:1])C(=O)[*:2])N1; ΔAla(3-NHCONH2) = NC(=O)NC=C(N)C(=O)O; ξβ3hOrn = NCCCC(N)CC(=O)*; Dap = NC[CH](N)C(=O)O

Assays:
[1] = qHTS of pediatric cancer cell lines to identify multiple opportunities for drug repurposing: Primary screen for SK-N-MC cells (AID 1347093);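 also: series mostly up to about 46 µM; plate controls were DMSO neutral control for no effect and bortezomib for full effect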
Outline: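 Metabolically active cells were quantified by ATP-dependent luminescence (CellTiter-Glo, 15 min at room temperature) following 48 h treatment. Cells had been plated at 500-1,000 per well and settled for 5 h beforehand.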

[2] = qHTS of pediatric cancer cell lines to identify multiple opportunities for drug repurposing: Primary screen for BT-37 cells (AID 1347094);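 also: series mostly up to about 57 µM; plate controls were DMSO for no effect and bortezomib for full effect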
Outline: (§1)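 Primary screen of approved and investigational compounds on cells in growth media at 37 degrees C, 5% CO2. MIPE set at 11-point and NPC set at 8-point dilutions; viability scored by ATP-based luminescence at 48 hours.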

[3] = qHTS of pediatric cancer cell lines to identify multiple opportunities for drug repurposing: Primary screen for NB-EBc1 cells (AID 1347095);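 also: plate controls were DMSO neutral control for no effect and bortezomib for full effect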
Outline: as §1

[4] = qHTS of pediatric cancer cell lines to identify multiple opportunities for drug repurposing: Primary screen for U-2 OS cells (AID 1347096);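 also: plate controls were DMSO wells for no effect and bortezomib positive control wells for full effect; nearly all actives have a fitted effect of over 50% in size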
Outline: (§2)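 Viability after 48 h compound treatment at 37C, 500-1,000 cells/well, read as ATP luminescence with CellTiter-Glo. Primary screens used 11-point (MIPE, 0.78 nM-46 µM) or 8-point (NPC, 0.59 nM-46 µM) final concentrations; follow-up screens used 11-point dilutions.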

[5] = qHTS of pediatric cancer cell lines to identify multiple opportunities for drug repurposing: Primary screen for Saos-2 cells (AID 1347097); also: % is scaled to controls: 0 for no effect and ±100 for the full control effect; nearly all actives have a fitted effect of over 40% in size
Outline: as §1

[6] = qHTS of pediatric cancer cell lines to identify multiple opportunities for drug repurposing: Primary screen for SK-N-SH cells (AID 1347098);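 also: DMSO served as neutral control and bortezomib at 2.3 µM as positive control; % is scaled to controls: 0 for no effect and ±100 for the full control effect; nearly all actives have a fitted effect of over 65% in size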
Outline: (§3)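 Cells (500-1,000/well) rested 5 h, then received compounds for 48 h; metabolically active cells were measured by CellTiter-Glo luminescence. Final concentrations spanned up to 46 µM (MIPE, 11-point) or 0.59 nM-46 µM (NPC, 8-point) in primary screens, 11-point in follow-ups.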

[7] = qHTS of pediatric cancer cell lines to identify multiple opportunities for drug repurposing: Primary screen for NB1643 cells (AID 1347099);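 also: plate controls were DMSO neutral control for no effect and bortezomib positive control for full effect; nearly all actives have a fitted effect of over 50% in size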
Outline: as §1

[8] = qHTS of pediatric cancer cell lines to identify multiple opportunities for drug repurposing: Primary screen for LAN-5 cells (AID 1347100);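 also: plate controls were DMSO neutral control for no effect and bortezomib positive control for full effect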
Outline: as §2

[9] = qHTS of pediatric cancer cell lines to identify multiple opportunities for drug repurposing: Primary screen for BT-12 cells (AID 1347101);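 also: plate controls were DMSO for no effect and bortezomib positive control for full effect; nearly all actives have a fitted effect of over 25% in size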
Outline: as §3

[10] = qHTS of pediatric cancer cell lines to identify multiple opportunities for drug repurposing: Primary screen for Rh18 cells (AID 1347102); also: % is scaled to controls: 0 for no effect and ±100 for the full control effect; nearly all actives have a fitted effect of over 65% in size
Outline: as §2

CCCC(CCC)(C(=O)OCC)C(=O)OCC
inactive: Potency [1] | Potency [2] | Potency [3] | Potency [4] | Potency [5] | Potency [6] | Potency [7] | Potency [8] | Potency [9] | Potency [10]

CCOC(=O)Oc1ccc(CCNC(=O)[C@H](CCSC)NC(C)=O)cc1OC(=O)OCC
inactive: Potency [1] | Potency [2] | Potency [3] | Potency [4] | Potency [5] | Potency [6] | Potency [7] | Potency [8] | Potency [9] | Potency [10]

Cn1cc(S(C)=O)c(=O)c2ccc(F)cc21 (stereo not given)
inactive: Potency [1] | Potency [2] | Potency [3] | Potency [4] | Potency [5] | Potency [6] | Potency [7] | Potency [8] | Potency [9] | Potency [10]

O=C(O)Cn1cnnn1
inactive: Potency [1] | Potency [2] | Potency [3] | Potency [4] | Potency [5] | Potency [6] | Potency [7] | Potency [8] | Potency [9] | Potency [10]

CC(C)(Oc1ccc(Cl)cc1)C(=O)OCCCOC(=O)C(C)(C)Oc1ccc(Cl)cc1
inactive: Potency [1] | Potency [2] | Potency [3] | Potency [4] | Potency [5] | Potency [6] | Potency [7] | Potency [8] | Potency [9] | Potency [10]

NCCCC(N)CC(=O)NCC1NC(=O)C(CO)NC(=O)C(N)CNC(=O)C(C2CCN=C(N)N2)NC(=O)C(=CNC(N)=O)NC1=O (stereo not drawn) (H-[Dap]S[Dap](ξβ3hOrn)[ΔAla(3-NHCONH2)][X10]; lactam 1-C; configuration not given here)
inactive: activity change, negative = cytotoxic [1] -13.5% [at 0.597 µM] | activity change, negative = cytotoxic [2] 18% [at 0.745 µM] | activity change, negative = cytotoxic [3] 29.4% [at 0.597 µM] | activity change, negative = cytotoxic [4] 13.6% [at 0.597 µM] | activity change, negative = cytotoxic [5] 29.1% [at 0.597 µM] | activity change, negative = cytotoxic [6] -4.49% [at 0.741 µM] | activity change, negative = cytotoxic [7] 13.7% [at 0.597 µM] | activity change, negative = cytotoxic [8] 6.67% [at 0.597 µM] | activity change, negative = cytotoxic [9] 5.9% [at 0.745 µM] | activity change, negative = cytotoxic [10] 6.67% [at 0.597 µM]

C/C(=C1\CCOC(=O)S1)N(C=O)Cc1cnc(C)nc1N
inactive: Potency [1] | Potency [2] | Potency [3] | Potency [4] | Potency [5] | Potency [6] | Potency [7] | Potency [8] | Potency [9] | Potency [10]

CCCC(=O)Nc1ccc(O)c(C(C)=O)c1
inactive: Potency [1] | Potency [2] | Potency [3] | Potency [4] | Potency [5] | Potency [6] | Potency [7] | Potency [8] | Potency [9] | Potency [10]

CC(=O)OCC(=O)[C@@]1(O)[C@H](OC(C)=O)C[C@H]2[C@@H]3CCC4=CC(=O)C=C[C@]4(C)[C@@]3(F)[C@@H](O)C[C@@]21C
inactive: Potency [1] | Potency [2] | Potency [3] | Potency [4] | Potency [5] | Potency [6] | Potency [7] | Potency [8] | Potency [9] | Potency [10]

CCCCN(CCCC)C(C(N)=O)c1ccc(OC)cc1 (stereo not given)
inactive: Potency [1] | Potency [2] | Potency [3] | Potency [4] | Potency [5] | Potency [6] | Potency [7] | Potency [8] | Potency [9] | Potency [10]

Cc1cc(C(C)(C)C)c(O)c(C(C)(C)C)c1
inactive: Potency [1] | Potency [2] | Potency [3] | Potency [4] | Potency [5] | Potency [6] | Potency [7] | Potency [8] | Potency [9] | Potency [10]

CC(=O)OC[C@H]1O[C@@H](OC(C)=O)[C@H](OC(C)=O)[C@@H]1OC(C)=O
inactive: Potency [1] | Potency [2] | Potency [3] | Potency [4] | Potency [5] | Potency [6] | Potency [7] | Potency [8] | Potency [9] | Potency [10]

COC(=O)/C=C\C(=O)OC
inactive: Potency [1] | Potency [2] | Potency [3] | Potency [4] | Potency [5] | Potency [6] | Potency [7] | Potency [8] | Potency [9] | Potency [10]

Cc1ccc(C(=O)C(=O)O)cc1C
inactive: Potency [1] | Potency [2] | Potency [3] | Potency [4] | Potency [5] | Potency [6] | Potency [7] | Potency [8] | Potency [9] | Potency [10]

COc1cc(C=O)ccc1O
inactive: Potency [1] | Potency [2] | Potency [3] | Potency [4] | Potency [5] | Potency [6] | Potency [7] | Potency [8] | Potency [9] | Potency [10]

O=C(O)[C@H](O)[C@@H](O)[C@H](O[C@@H]1O[C@H](CO)[C@H](O)[C@H](O)[C@H]1O)[C@H](O)CO
inactive: Potency [1] | Potency [2] | Potency [3] | Potency [4] | Potency [5] | Potency [6] | Potency [7] | Potency [8] | Potency [9] | Potency [10]

Cc1cccc(OCC(O)CNC(C)(C)C)c1C (stereo not given)
inactive: Potency [1] | Potency [2] | Potency [3] | Potency [4] | Potency [5] | Potency [6] | Potency [7] | Potency [8] | Potency [9] | Potency [10]

CN(C)CCN1CCN(c2cccc(Cl)c2)C1=O
inactive: Potency [1] | Potency [2] | Potency [3] | Potency [4] | Potency [5] | Potency [6] | Potency [7] | Potency [8] | Potency [9] | Potency [10]

C1=CC2C3C=CC(C3)C2C1 (stereo not given)
inactive: Potency [1] | Potency [2] | Potency [3] | Potency [4] | Potency [5] | Potency [6] | Potency [7] | Potency [8] | Potency [9] | Potency [10]

CCCCOC(=O)CCCCCCCCC(=O)OCCCC
inactive: Potency [1] | Potency [2] | Potency [3] | Potency [4] | Potency [5] | Potency [6] | Potency [7] | Potency [8] | Potency [9] | Potency [10]
